For part of these data: Measured potencies and affinities stand elsewhere. Active and inactive are the calls of the source.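 Rule for the calls, unless noted: active = membrane potential signal rise above negative control mean plus 3 SD in both duplicates, also active in the earlier TRPC4 screen; inactive = the rest.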
How the values were obtained:
[1] = test system: TRPC4 beta (transient receptor potential cation channel C4), mouse; assay: TRPC4 cation channel opening, retest – cell-based, Fluo4 calcium, HEK293 TRPC4beta/mu-opioid, duplicates, 10 µM, confirmation (AID 2426;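 active = fluorescence ratio normalized to control raised more than 50% in primary screen plus both repeat runs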); conditions: Fluo4 calcium fluorescence, at 10 µM; stronger effect = higher value
[2] = test system: transient receptor potential cation channel C4 beta (TRPC4), mouse; assay: TRPC4 cation channel opening, second retest – cell-based, second round, Fluo4, HEK293 TRPC4beta/mu-opioid, 1 µM, confirmation (AID 2461;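 active = primary screen active and over 50% activation in each of two duplicate runs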); conditions: Fluo4 calcium fluorescence, at 1 µM; stronger effect = higher value
[3] = test system: TRPC4 (transient receptor potential cation channel C4 beta), mouse; assay: potentiation of DAMGO EC20 TRPC4 response – cell-based, second round, Fluo-4, HEK293 TRPC4beta/mu-opioid, 1 µM, confirmation (AID 2554;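 active = primary screen hit whose fluorescence ratio, in both repeats, exceeds the weak agonist control mean by 3 SD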); conditions: DAMGO EC20, Fluo-4 calcium flux, at 1 µM; stronger effect = higher value
[4] = test system: TRPC4 beta (transient receptor potential cation channel C4), mouse; assay: potentiation of DAMGO EC20 TRPC4 response – cell-based, Fluo-4, HEK293 TRPC4beta/mu-opioid, confirmation (AID 2555;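 active = primary screen hit whose calcium fluorescence ratio, in both repeats, exceeds the weak agonist control mean by 3 SD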); conditions: DAMGO EC20, Fluo-4 calcium flux, at 10 µM; stronger effect = higher value
[5] = target: Short transient receptor potential channel 4 (Mus musculus) (UniProt Q9QUQ5); assay: blockers of DAMGO-evoked TRPC4 calcium flux – cell-based, Fluo4, HEK293 TRPC4beta/mu-opioid, confirmation (AID 2636;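 active = calcium signal cut by more than 3 SD below the full-agonist control yet still positive, in both repeats and the earlier primary screen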); conditions: at 10 µM; stronger effect = higher value
[6] = target: Short transient receptor potential channel 4 (Mus musculus) (UniProt Q9QUQ5); assay: blockers of DAMGO-evoked TRPC4 calcium flux – cell-based, second round, Fluo4, HEK293 TRPC4beta/mu-opioid, 1 µM, confirmation (AID 2637;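 active = calcium signal ratio cut to more than 3 SD under the fully stimulated control mean yet still positive, in both repeats and the primary screen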;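 for inhibition: percent of integrated ratio relative to wells lacking test compound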); conditions: at 1 µM; stronger effect = higher value
[7] = target: Short transient receptor potential channel 4 (Mus musculus) (UniProt Q9QUQ5); assay: calcium entry via TRPC4 opening agents – cell-based, HEK293 TRPC4/mu-opioid, Fluo-4 calcium, dose response (AID 434937;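 active = primary screen activator hit with a dose response curve and TRPC4 channel activation at any tested dose; inactive = no activation, no dose response, or not a primary hit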)
[8] = target: Short transient receptor potential channel 4 (Mus musculus) (UniProt Q9QUQ5); assay: potentiation of DAMGO-evoked TRPC4 calcium signal – cell-based, HEK293 TRPC4/mu-opioid, Fluo-4 calcium, EC20 DAMGO, dose response (AID 434941;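 active = earlier screen potentiator hit that boosts the TRPC4 ion channel at some dose, with a dose response; inactive = no potentiation, no dose response, or not a prior hit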;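 note: calcium entry triggered by an EC20 dose of DAMGO at the co-expressed mu-opioid receptor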)
[9] = target: Short transient receptor potential channel 6 (Mus musculus) (UniProt Q61143); assay: TRPC6 blockade by TRPC4 inhibitor hits – cell-based, HEK293, membrane potential dye, duplicate, selectivity assay for TRPC4 inhibitor project, confirmation (AID 434948;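 active = active in primary screen and both duplicates, each dropping signal beyond three positive-control SD with fluorescence still positive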); conditions: HEK293 TRPC6, membrane potential dye fluorescence, at 10 µM, stimulated with maximal-effect acetylcholine; stronger effect = higher value
[10] = target: Short transient receptor potential channel 6 (Mus musculus) (UniProt Q61143); assay: TRPC6 opening by TRPC4 activator hits – cell-based, HEK293, membrane potential dye, duplicate, selectivity assay for TRPC4 activator project, confirmation (AID 434950); conditions: HEK293 TRPC6, membrane potential fluorescence, at 10 µM; activation: stronger effect = higher value; outcome: activation
[11] = target: Short transient receptor potential channel 6 (Mus musculus) (UniProt Q61143); assay: positive modulators of mouse TRPC6 channel – HEK293 cells, membrane potential dye, duplicate, selectivity assay for TRPC4 potentiator project, confirmation (AID 434952;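 active = compound raising the membrane signal above positive-control mean plus 3 SD in both repeats, and a primary screen hit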); conditions: HEK293 TRPC6, membrane potential dye fluorescence, at 10 µM, maximal acetylcholine added after compound; stronger effect = higher value
[12] = target: Short transient receptor potential channel 4 (Mus musculus) (UniProt Q9QUQ5); assay: calcium flux activators in TRPC4/5HT1a cells, counter-screen for TRPC4 activator project, cell-based, second counter screen, HEK293 TRPC4/5HT1a, Fluo-4 (AID 434977;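 active = calcium signal rise above buffer-control mean plus 5 SD in both duplicates, and also a hit in the primary screen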); conditions: Fluo-4 calcium flux, at 10 µM; stronger effect = higher value
[13] = serotonin-gated TRPC4 signal block – cell-based, second counter screen, HEK293 TRPC4/5HT1a, Fluo-4, counter-screen for TRPC4 inhibitor project, confirmation (AID 434978;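 active = primary screen active whose calcium signal fell more than 3 SD beyond the full-serotonin control mean in both duplicate plates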;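 for outcome: serotonin given first at submaximal then at maximal dose after compound preincubation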); conditions: Fluo-4 calcium flux, at 10 µM, serotonin added to trigger calcium flux; stronger effect = higher value
[14] = test system: TRPC4 (mouse), co-expressed with 5HT1a in HEK293; assay: enhancement of serotonin-evoked TRPC4 response – cell-based, second counter screen, HEK293 TRPC4/5HT1a, Fluo-4, counter-screen for TRPC4 potentiator project, confirmation (AID 434979;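 active = signal rise over 3 SD above mean of control wells given weak agonist, in both repeats and first screen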); conditions: Fluo-4 calcium flux, at 10 µM, serotonin added at its EC20 dose; stronger effect = higher value
[15] = nonspecific calcium rise without TRPC4 – cell-based, HEK293 mu-opioid receptor line, counter-screen for TRPC4 activator project, confirmation (AID 449723;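 active = hit in primary screen, with calcium signal over 5 SD above buffer well mean in both duplicates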;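 note: counter screen cells carry the mu-opioid receptor alone and lack TRPC4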); conditions: HEK293 mu-opioid cells, Fluo-4 calcium fluorescence, at 10 µM; stronger effect = higher value
[16] = nonspecific potentiation of DAMGO calcium response – cell-based, HEK293 mu-opioid receptor line, counter-screen for TRPC4 allosteric potentiator project, confirmation (AID 449724;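 active = calcium signal rise more than 3 SD above the low-dose agonist control mean, in both duplicate plates and the primary screen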); conditions: HEK293 mu-opioid receptor cells, Fluo-4 calcium flux, at 10 µM, compound added before EC20 DAMGO stimulus; stronger effect = higher value

Chain of Short transient receptor potential channel 6 (Mus musculus) (Q61143 whole entry, looked up): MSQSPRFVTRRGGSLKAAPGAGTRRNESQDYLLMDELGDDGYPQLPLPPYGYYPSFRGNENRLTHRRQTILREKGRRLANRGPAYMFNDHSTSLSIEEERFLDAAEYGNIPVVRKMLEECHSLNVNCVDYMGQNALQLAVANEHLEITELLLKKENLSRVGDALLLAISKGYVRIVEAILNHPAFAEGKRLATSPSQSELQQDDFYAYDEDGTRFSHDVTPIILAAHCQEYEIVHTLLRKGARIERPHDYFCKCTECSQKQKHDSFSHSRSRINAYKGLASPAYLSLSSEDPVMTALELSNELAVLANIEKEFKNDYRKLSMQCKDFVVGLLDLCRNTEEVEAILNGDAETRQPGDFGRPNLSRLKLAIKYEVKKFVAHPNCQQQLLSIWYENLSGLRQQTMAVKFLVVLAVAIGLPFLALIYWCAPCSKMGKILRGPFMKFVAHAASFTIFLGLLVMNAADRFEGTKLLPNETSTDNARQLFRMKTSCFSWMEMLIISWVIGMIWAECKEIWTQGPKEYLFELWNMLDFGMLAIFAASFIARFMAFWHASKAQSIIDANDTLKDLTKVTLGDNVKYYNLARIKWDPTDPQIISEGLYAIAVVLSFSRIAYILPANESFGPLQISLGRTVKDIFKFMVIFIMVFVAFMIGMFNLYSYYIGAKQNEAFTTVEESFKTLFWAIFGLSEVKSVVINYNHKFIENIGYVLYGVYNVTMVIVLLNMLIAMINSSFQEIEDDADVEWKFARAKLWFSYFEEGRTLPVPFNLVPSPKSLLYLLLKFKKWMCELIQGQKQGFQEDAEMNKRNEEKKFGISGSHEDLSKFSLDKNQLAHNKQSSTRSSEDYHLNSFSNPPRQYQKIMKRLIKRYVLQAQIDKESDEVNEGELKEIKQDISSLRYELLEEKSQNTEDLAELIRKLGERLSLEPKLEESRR
Chain of Short transient receptor potential channel 4 (Mus musculus) (Q9QUQ5 whole entry, looked up): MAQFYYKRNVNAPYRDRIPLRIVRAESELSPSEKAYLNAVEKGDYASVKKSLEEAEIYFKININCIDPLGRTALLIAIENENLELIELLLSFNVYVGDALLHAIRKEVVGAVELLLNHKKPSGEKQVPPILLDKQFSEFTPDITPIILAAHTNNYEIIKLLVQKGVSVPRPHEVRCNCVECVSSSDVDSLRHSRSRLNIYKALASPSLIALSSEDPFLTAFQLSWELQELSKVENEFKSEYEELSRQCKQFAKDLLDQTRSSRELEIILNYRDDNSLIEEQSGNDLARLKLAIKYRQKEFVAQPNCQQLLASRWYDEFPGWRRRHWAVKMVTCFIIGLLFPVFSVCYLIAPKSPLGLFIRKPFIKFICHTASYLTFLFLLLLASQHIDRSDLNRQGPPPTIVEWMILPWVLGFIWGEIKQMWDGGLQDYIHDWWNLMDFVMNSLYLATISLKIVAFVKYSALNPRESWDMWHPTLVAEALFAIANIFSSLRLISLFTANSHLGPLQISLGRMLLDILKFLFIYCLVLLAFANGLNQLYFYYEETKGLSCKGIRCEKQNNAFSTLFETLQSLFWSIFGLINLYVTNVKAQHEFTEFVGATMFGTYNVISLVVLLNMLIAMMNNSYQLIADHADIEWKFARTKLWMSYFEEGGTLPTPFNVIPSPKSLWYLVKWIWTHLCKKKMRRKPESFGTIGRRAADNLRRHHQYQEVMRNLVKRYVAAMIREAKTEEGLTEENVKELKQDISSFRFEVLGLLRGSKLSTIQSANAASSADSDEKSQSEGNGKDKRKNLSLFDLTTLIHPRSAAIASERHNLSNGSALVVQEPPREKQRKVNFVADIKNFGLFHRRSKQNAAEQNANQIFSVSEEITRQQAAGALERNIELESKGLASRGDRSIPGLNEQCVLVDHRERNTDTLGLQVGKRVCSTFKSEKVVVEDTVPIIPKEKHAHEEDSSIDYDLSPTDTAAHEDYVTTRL

COc1ccccc1C(=O)Nc1ccc2c(c1)CCCN2C(=O)c1cccs1
inactive: outcome [1] | outcome [2] | outcome [3] | outcome [4] | outcome [5] | outcome [6] | outcome [7] | outcome [8] | outcome [9] | outcome [10] | outcome [11] | outcome [12] | outcome [13] | outcome [14] | outcome [15] | outcome [16]

Cc1n[nH]c(C)c1CCCCOc1ccccc1F
active: inhibition [5] 98% | inhibition [6] 65% | inhibition [13] 28.3%
inactive: outcome [1] | outcome [2] | outcome [3] | outcome [4] | outcome [7] | outcome [8] | outcome [9] | outcome [10] | outcome [11] | outcome [12] | outcome [14] | outcome [15] | outcome [16]

CCOC(=O)CSc1nc2c(sc(=S)n2Cc2ccco2)c(=O)n1-c1ccccc1
active: inhibition [5] 68% | inhibition [6] 42%
inactive: outcome [1] | outcome [2] | outcome [3] | outcome [4] | outcome [7] | outcome [8] | outcome [9] | outcome [10] | outcome [11] | outcome [12] | outcome [13] | outcome [14] | outcome [15] | outcome [16]

CC(C)(C)NCc1ccccc1OCc1cccs1
inactive: outcome [1] | outcome [2] | outcome [3] | outcome [4] | outcome [7] | outcome [8] | outcome [10] | outcome [11] | outcome [12] | outcome [14] | outcome [15] | outcome [16]
active: inhibition [5] 95% | inhibition [6] 45% | inhibition [9] 15% | inhibition [13] 17.5%

O=C(Nc1cccc(Cl)c1)N1CCN2C(=O)c3ccccc3C12c1ccccc1 (stereo not given)
inactive: outcome [1] | outcome [2] | outcome [3] | outcome [4] | outcome [6] | outcome [7] | outcome [8] | outcome [9] | outcome [10] | outcome [11] | outcome [12] | outcome [13] | outcome [14] | outcome [15] | outcome [16]
active: inhibition [5] 69%

CCCn1c(NC(=O)c2ccc(Cl)c(S(=O)(=O)N3CCCC3)c2)nc2ccccc21
active: potentiation [3] 10% | potentiation [4] 24% | inhibition [5] 69% | potentiation [14] 6.75%
inactive: outcome [1] | outcome [2] | outcome [6] | outcome [7] | outcome [8] | outcome [9] | outcome [10] | outcome [11] | outcome [12] | outcome [13] | outcome [15] | outcome [16]

O=C(c1ccc2c(c1)OCO2)C1CCCN(Cc2cc(F)ccc2-n2cccn2)C1 (stereo not given)
inactive: outcome [1] | outcome [2] | outcome [3] | outcome [4] | outcome [6] | outcome [7] | outcome [8] | outcome [9] | outcome [10] | outcome [11] | outcome [12] | outcome [14] | outcome [15] | outcome [16]
active: inhibition [5] 87% | inhibition [13] 32.9%

CCC(C)NC(C(=O)Nc1ccc(Cl)c([N+](=O)[O-])c1)c1ccccc1 (stereo not given)
active: inhibition [5] 73%
inactive: outcome [1] | outcome [2] | outcome [3] | outcome [4] | outcome [6] | outcome [7] | outcome [8] | outcome [9] | outcome [10] | outcome [11] | outcome [12] | outcome [13] | outcome [14] | outcome [15] | outcome [16]

CCOc1cccc(CNCCO)c1OCc1ccc(Cl)cc1
active: inhibition [5] 92% | inhibition [13] 26.5%
inactive: outcome [1] | outcome [2] | outcome [3] | outcome [4] | outcome [6] | outcome [7] | outcome [8] | outcome [9] | outcome [10] | outcome [11] | outcome [12] | outcome [14] | outcome [15] | outcome [16]

OCCNCc1cc(Br)ccc1OCc1ccc(Cl)cc1Cl
active: inhibition [5] 49% | inhibition [13] 24.9%
inactive: outcome [1] | outcome [2] | outcome [3] | outcome [4] | outcome [6] | outcome [7] | outcome [8] | outcome [9] | outcome [10] | outcome [11] | outcome [12] | outcome [14] | outcome [15] | outcome [16]

Clc1ccc(CN2C3=NCCN3c3ccccc32)cc1Cl
inactive: outcome [1] | outcome [2] | outcome [3] | outcome [4] | outcome [5] | outcome [7] | outcome [8] | outcome [9] | outcome [10] | outcome [11] | outcome [12] | outcome [14] | outcome [15] | outcome [16]
active: inhibition [6] 65% | inhibition [13] 20.3%

NC(=O)c1nsc(C(=O)N(Cc2ccco2)C(C(=O)NCc2ccc(F)cc2)c2ccc(O)cc2)c1N (stereo not given)
inactive: outcome [1] | outcome [2] | outcome [3] | outcome [4] | outcome [7] | outcome [8] | outcome [9] | outcome [10] | outcome [11] | outcome [12] | outcome [14] | outcome [15] | outcome [16]
active: inhibition [5] 84% | inhibition [6] 55% | inhibition [13] 25.1%

O=c1c2ccccc2[nH]c(=S)n1CCN1CCN(Cc2ccccc2)CC1
active: inhibition [5] 75% | inhibition [6] 44%
inactive: outcome [1] | outcome [2] | outcome [3] | outcome [4] | outcome [7] | outcome [8] | outcome [9] | outcome [10] | outcome [11] | outcome [12] | outcome [13] | outcome [14] | outcome [15] | outcome [16]

CC1CCc2nc(NC(=O)CN3CCN(Cc4ccc5c(c4)OCO5)CC3)sc2C1 (stereo not given)
inactive: outcome [1] | outcome [2] | outcome [3] | outcome [4] | outcome [6] | outcome [7] | outcome [8] | outcome [9] | outcome [10] | outcome [11] | outcome [12] | outcome [14] | outcome [15] | outcome [16]
active: inhibition [5] 77% | inhibition [13] 28.7%

CCOc1ccccc1N(C(=O)c1snc(C(N)=O)c1N)C(C(=O)NCc1ccccc1)c1ccc(O)cc1 (stereo not given)
inactive: outcome [1] | outcome [2] | outcome [3] | outcome [4] | outcome [6] | outcome [7] | outcome [8] | outcome [9] | outcome [10] | outcome [11] | outcome [12] | outcome [14] | outcome [15] | outcome [16]
active: inhibition [5] 79% | inhibition [13] 41.9%

From PubChem BioAssay
